G9a inh: qHTS Assay for Inhibitors of Histone Lysine Methyltransferase G9a; G9a H3K9 monomethylation, AlphaScreen, 2 h; 350,000 tested, 8.8% active; Histone-lysine N-methyltransferase EHMT2 (Homo sapiens), Q96KQ7; Potency, µM (doses to about 102 µM), hits mostly inhibitors; AID 504332, 2011; note: nearly all actives have a fitted effect of over 75% in size
Target sequence (Q96KQ7 913-1193 limits assumed): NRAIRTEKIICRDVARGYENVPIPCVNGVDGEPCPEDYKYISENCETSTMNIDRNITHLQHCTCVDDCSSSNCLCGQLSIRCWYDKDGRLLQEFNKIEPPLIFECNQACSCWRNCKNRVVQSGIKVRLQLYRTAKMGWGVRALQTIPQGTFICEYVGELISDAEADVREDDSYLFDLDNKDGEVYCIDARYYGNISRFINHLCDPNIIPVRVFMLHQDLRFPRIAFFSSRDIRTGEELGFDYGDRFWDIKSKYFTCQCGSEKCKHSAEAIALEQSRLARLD
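Methyltransferase reactions run at room temperature for 2 h (20 nM enzyme, 500 nM biotin-H3K9 peptide, 20 uM SAM) after a 15 min compound preincubation; product detected by AlphaScreen beads and anti-H3K9me1 antibody.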
BAZ2B inh: qHTS Assay for Inhibitors of BAZ2B; AID 504333, 2011; 360,000 tested, 4.4% active; Bromodomain adjacent to zinc finger domain protein 2B (Homo sapiens), Q9UIF8; AlphaScreen BAZ2B-H3K14Ac peptide displacement; Potency, µM (top dose mostly 114 µM), most hits filed as inhibitors; note: nearly all actives have a fitted effect of over 60% in size
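AlphaScreen displacement: compounds (up to 110uM) incubated 30 min at room temperature with a preformed 50 nM BAZ2B/50 nM biotinylated H3K14Ac peptide complex in PBS pH 7.4 with Tween-20. Donor and acceptor beads at 10 ug/mL final added, 20 min light-protected before reading.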
JMJD2A Tudor inh: qHTS Assay for Inhibitors of JMJD2A-Tudor Domain; AID 504339, 2011; Potency, µM (doses to about 114 µM), usual class: inhibitors; 390,000 tested, 4.4% active; AlphaScreen JMJD2A-Tudor / H3K4me3 peptide binding; note: nearly all actives have a fitted effect of over 50% in size
GLS inh: qHTS for Inhibitors of Glutaminase (GLS) | Glutaminase kidney isoform, mitochondrial (Homo sapiens), O94925 | GLS enzymatic activity, qHTS titration | Potency, µM (doses to about 45.5 µM), actives largely listed as inhibitors | 410,000 tested, 0.21% active | AID 624170, 2012
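hKGA in 45 mM KH2PO4 pH 8.2, 0.02% Tween-20 with pin-transferred compounds; 1 mM L-glutamine (stock) plus glutamate oxidase/HRP/Amplex Red coupling added. Fluorescence read initially and after 30 min at RT.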
HP1b binding inh: HTS for Inhibitors of HP1-beta Chromodomain Interactions with Methylated Histone Tails; Chromobox protein homolog 1 (Homo sapiens), P83916; AlphaScreen HP1-beta / biotin-H3K9me3 peptide binding; Potency, µM (top dose mostly 114 µM), most hits filed as inhibitors; 390,000 tested, 0.56% active; note: nearly all actives have a fitted effect of over 70% in size
Target sequence (P83916 whole entry, looked up): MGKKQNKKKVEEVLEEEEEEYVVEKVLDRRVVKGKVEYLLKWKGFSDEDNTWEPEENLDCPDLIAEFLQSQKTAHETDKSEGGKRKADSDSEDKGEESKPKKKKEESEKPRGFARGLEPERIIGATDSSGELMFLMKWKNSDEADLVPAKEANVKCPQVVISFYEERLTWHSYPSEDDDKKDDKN
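Compound inhibition of the preformed complex between 50 nM HP1-beta and 50 nM biotinylated H3K9me3 peptide was read by AlphaScreen. Buffer was PBS pH 7.4 with 0.01% Tween-20. Incubations ran 30 min at room temperature, with 10 ug/mL donor/acceptor beads.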
A number is an active result; – = inactive; ? = inconclusive; · = no result shown; [ ] = another dose, or the depositor's remark. A selection: hits, their analogues and other compounds. The true share with any hit is near 10%. Calls come from the whole dose curve; as a rule, active = well fitted curve in the direction sought with a large enough effect; inconclusive = small, poorly fitted or top-dose-only effect, or another doubt; inactive = no such curve, though single readings can be large; an effect the other way counts as inactive or inconclusive.

SMILES	G9a inh	BAZ2B inh	JMJD2A Tudor inh	GLS inh	HP1b binding inh
N#CC1=C(N)Nc2ncnn2C1c1ccccc1 (centres undefined)	–	–	·	·	·
Cc1ccc(C)c(N=Nc2nc3ccccc3n2C)c1	–[0.501 µM]	8.9µM	25µM	–	16µM
COc1ccc(C(CC(=O)N2CCCC2)c2c(O)cc(OC)cc2OC)cc1 (centres undefined)	–[12.7 µM]	–	–	–	–
Cc1cc(C(C)C)n2c(nc3ccccc32)c1C#N	–	–	·	·	·
O=C(O)CNS(=O)(=O)c1ccc2c3c(cccc13)C(=O)N2	·	–	28µM	–	–
O=C1NC[C@@H](CCCCN2C[C@H](Cc3ccccc3)N(CCc3ccc(O)cc3)C(=O)C2=O)N(Cc2ccccc2)C1=O	·	·	·	–	·
O=C(Nc1nnc(-c2ccco2)o1)c1cccc(N2C(=O)CCC2=O)c1	16µM	22µM	4.5µM	–	–
CCOC(=O)/C(C#N)=C1\CCCN1CC(N)=S	17.8µM	–	–	–	–
CC(C)(C)c1csc(NC(=O)CCS(=O)(=O)c2ccc(F)cc2)n1	·	·	·	–	·
CC(=O)Nc1ccc(S(=O)(=O)Nc2cc(S(=O)(=O)N3CCCCC3)ccc2O)cc1	28.2µM	–	?	–	–
Cn1cccc1/C=C1\SC(=S)N(NC(=O)c2ccc(F)cc2)C1=O	–	35µM	?	–	–
O=C(Nc1ccc(Cl)cc1)C(Cl)C(=O)c1ccccc1 (centres undefined)	11µM	–	–	–	–
Cc1ccc2nc(-c3ccc(NC(=S)NC4CC(C)(C)NC(C)(C)C4)cc3)sc2c1	50µM	–	–	–	–
CN(Cc1ccccc1)C(=O)COC(=O)CCN1C(=O)C2CC=CCC2C1=O (centres undefined)	–[12.7 µM]	–	–	–	–
Cc1ccc(-c2nnc(N)s2)cc1	–	–	–	–	–
CCCc1cc(C(=O)NNC(=S)NCC2CCCO2)cs1 (centres undefined)	–	–	–	?	–
COc1cccc(-c2cc(C(F)(F)F)nc(NCCc3ccc(OC)c(OC)c3)n2)c1	–	–	–	–	–
CCN(C(=O)CN1C(=O)CN(C)C1=O)c1cccc2ccccc12	·	·	–	–	–
O=C(c1cnc2n(c1=O)CCS2)N(C1CCCCC1)C1CCCCC1	79.4µM	–	–	–	–
CC(=O)N1CCC(=NNS(=O)(=O)c2ccc(C)c([N+](=O)[O-])c2)CC1	11.2µM	–	–	–	–
COc1ccc(NC(=S)NCc2ccc(S(N)(=O)=O)cc2)cc1OC	?	–	?	–	–
Cc1ccnc(NC(=O)c2ccccc2[N+](=O)[O-])c1	10µM	–	–	–	?
Cc1noc(C)c1COC(=O)c1cc2c3ccccc3n(C)c2s1	40µM	–	–	–	–
Fc1ccccc1/C=N/n1c(C2CCCCC2)n[nH]c1=S	25.1µM	–	39.8µM	–	–
CCOC(=O)C1(C)Oc2ccc(S(=O)(=O)CC)cc2NC1=O (centres undefined)	–	–	–	–	–
SMILES	G9a inh	BAZ2B inh	JMJD2A Tudor inh	GLS inh	HP1b binding inh
N#Cc1c(NC(=O)CSc2n[nH]c(Cc3ccccc3)n2)oc(-c2ccccc2)c1-c1ccccc1	3.55µM	–	?	–	–
CCCc1c(C(=O)Nc2ccc(F)cc2F)cnn1-c1ccccc1	–	–	–	–	–
O=C(CN1CCCCC1)N/N=C/c1cccc(C(F)(F)F)c1	·	·	–	–	–
COc1ccc(N2CCN(C(=O)c3csc4ccccc34)CC2)cc1	20µM	–	?	–	–
CCCCn1c(=O)c(CCC(=O)OC(C)C(=O)Nc2cccc(Cl)c2Cl)nc2ccccc21 (centres undefined)	–	–	–	–	–
COc1ccc(OC)c(-c2cc(C(=O)NCCCn3ccnc3)no2)c1	–	?	?	–	–
CC(C)(C)N(Cc1ccccc1)C(=O)COC(=O)CSc1ccc([N+](=O)[O-])cc1	39.8µM	–	–	–	–
COc1ccc(C(=O)c2ccccc2)c(O)c1	–[12.7 µM]	–	–	–	–
Cc1ccn2c(=S)[nH]nc2c1	·	·	·	–	·
Cc1ccc(C2=CSC3=NNC4(CCCCC4)NN23)cc1	?	?	45µM	–	–
O=C(CSc1ccc2nnc(-c3cccnc3)n2n1)NCc1ccco1	79.4µM	–	–	–	–
CCc1cccc(C)c1NC(=O)COC(=O)CSCc1ccccc1	·	·	–	–	–
COc1ccc(/C=C2\CCc3ccccc3C2=O)cc1OC	?	–	–	–	–
Cc1ccccc1CNc1nnnn1C	–	–	–	–	–
CCc1nnc(NS(=O)(=O)c2ccc(NCc3cc(Br)ccc3O)cc2)s1	·	–	–	–	–
CN1CCN(c2nnc(-c3ccc(F)cc3)c3ccccc23)CC1	40µM	–	?	–	–
C=CCc1c(C)nc(SCc2nc3ccccc3c(=O)[nH]2)[nH]c1=O	–[12.7 µM]	–	–	–	–
CCS(=O)(=O)N1CCN(c2ccc(C(=O)NC34CC5CC(CC(C5)C3)C4)cc2[N+](=O)[O-])CC1	–	–	–	–	–
COc1ccc(NC(=O)CSc2ncc(-c3ccc(F)cc3)n2Cc2ccco2)cc1	28.2µM	31.6µM	56.2µM	–	?
Cc1ccc(O)c(N=Nc2nccs2)c1	?	10µM	35µM	–	?
COc1ccc(N2CCN(Cc3cc(=O)c(OCC(=O)NC4CCCC4)co3)CC2)cc1	56µM	–	–	–	–
COc1cc(C=C2C(=O)c3ccccc3C2=O)ccc1O	–	?	?	–	–
O=C(Nc1ccccc1)c1cc2c(-c3ccccc3)nn(-c3ccccc3)c2s1	–	–	–	–	–
CCc1c(C(=O)N/N=C/c2ccsc2)csc1C	–	–	–	–	–
COCCN(C(=O)COC(=O)CSc1cc(C)ccc1C)c1c(N)n(Cc2ccccc2)c(=O)[nH]c1=O	·	·	·	–	·
O=C(Nc1nc2c(s1)CCc1ccccc1-2)c1cccs1	?	–	–	–	–

Bioassay records: PubChem, National Center for Advancing Translational Sciences (NCATS)
